This is an account of results in PubChem BioAssay (NCI).

About 79,000 compounds went through this panel and 15% of them were active in at least one assay; those are over-represented in the sample as a whole. Unmarked numbers belong to inactive results. Calls of active or inactive are those of the source. No stated cut-off is given here; in the data, active means growth inhibition above about 70%; inactive means the rest.

The assay can be described thus: NCI Yeast Anticancer Drug Screen. Data for the mlh1 strain (AID 171).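 Further: 0% = growth of vehicle-treated control cultures of the same strain.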 Particulars: S. cerevisiae mlh1 strain growth inhibition, active compounds read high. As to the method: Growth inhibition of yeast strains with defined genetic alterations is measured as a screen for potential anti-cancer activity. Selected strains with alterations in DNA damage repair or cell cycle control were exposed to compounds and growth inhibition was measured relative to vehicle treated controls. The strain used in this assay is mlh1

In the case of `CCCCCCCCCCCCCCCCNC(=O)/C(=C\c1ccc(Cl)c(Cl)c1)NC(=O)c1ccccc1`, the growth inhibition was 0% (at 1.2 µM); -1% (at 3.7 µM); -3% (at 11.0 µM); -5% (at 33.0 µM); 47% (at 100.0 µM).
For `COc1cc(N(C)C)ccc1/C=C\c1ccnc2ccccc12`, the growth inhibition reads like this: (at 1.2 µM) -1%; (at 3.7 µM) -6%; (at 11.0 µM) 3%; (at 33.0 µM) 22%; (at 100.0 µM) 38%.
Regarding `CCN(CC)N=Nc1c(C(N)=O)n[nH]c1C`, the growth inhibition (at 1.2 µM) was 6%; the growth inhibition (at 3.7 µM) is -6%; the growth inhibition (at 11.0 µM) is -5%; the growth inhibition (at 33.0 µM) was -2%; the growth inhibition (at 100.0 µM) is -3%.
As to `COc1cc([C@@H]2c3cc4c(cc3[C@@H](OC3OC5COC(C)OC5C(O)C3O)[C@H]3COC(=O)[C@H]23)OCO4)cc(OC)c1O` (stereo not given in full), the growth inhibition reads like this: (at 1.2 µM) -4%; (at 3.7 µM) -3%; (at 11.0 µM) -1%; (at 33.0 µM) 0%; (at 100.0 µM) 7%.
In the same order, the values of `O=S1(=O)c2ccccc2N=C(c2ccccc2Cl)CC1c1ccc(F)cc1` (stereo not given) are -17%, -10%, -8%, 13% and 7%.
Consider `CCN(CC)CCNC(=O)c1nn(-c2ccc(Cl)cc2)c2c1CCc1cc(OC)ccc1-2`, for which the growth inhibition runs as follows: (at 1.2 µM) 13%; (at 3.7 µM) 17%; (at 11.0 µM) 10%; (at 33.0 µM) 0%; (at 100.0 µM) 87% (active).
As to `Cc1ccc(Nc2c3c(c(C#N)c4nc5ccccc5n24)CCCC3)cc1`, the growth inhibition was -5% (at 1.2 µM); 15% (at 3.7 µM); 22% (at 11.0 µM); 78% (active) (at 33.0 µM); 78% (active) (at 100.0 µM).
Turning to `CCn1ncc(N=O)c1N`, the growth inhibition reads like this: (at 1.2 µM) 3%; (at 3.7 µM) 5%; (at 11.0 µM) 20%; (at 33.0 µM) 35%; (at 100.0 µM) 53%.
